TRPML1 inh: blocks the human TRPML1 channel | TRPML1-inducible cells, Ca2+ dye fluorescence, FDSS; hits give low values; inhibition of EC80 agonist-evoked calcium signal | activity change, negative = inhibition, % (no concentration beside the values) | actives 0.02% (n = 390,000) | AID 624415; in the data active means activity change below about -50%; inconclusive means between about -30% and that limit;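 further: stimulus is agonist 54-4 at its EC80 concentration; on the % scale 0 is the no-effect control and ±100 the full control effect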
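Calcium fluorescence in TRPML1-DL cells induced overnight with Tet: a 110 s read after compound pin addition, then a 110 s antagonist read after challenge with 54-4 at 4 uM final (EC80).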
TRPML1 ag: agonists of human TRPML1 channel; Q9GZU1; TRPML1-expressing cells, Ca2+ dye fluorescence, FDSS; activation, % (no concentration beside the values); actives 0.12% (n = 410,000); AID 624414; in the data active means activation above about 50%; inconclusive means mostly about 30% to 49%; further: 0% is about no effect
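Tet-induced TRPML1-DL cells, 1,500 per well, cultured overnight, were loaded with a no-wash Ca2+ dye for 45–90 min. Calcium fluorescence was recorded on the FDSS for 110 s after compound addition, before the EC80 agonist (4 uM 54-4) was added.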
KCNH2 3.1 block: inhibitors of human KCNH2 3.1 potassium channel isoform | U2OS KCNH2 3.1, thallium flux FluxOr; hits give low values | activity change, % (tested at about 1.8 µM) | actives 0.95% (n = 340,000) | AID 720553;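 active means maximum activity change below -70%; inconclusive means maximum activity change from -70% to -50%; inactive means maximum activity change above -50%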;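 further: thallium influx rate constant from kinetic fluorescence after stimulation buffer; on the % scale 0 is the no-effect control and ±100 the full control effect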
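Measured as rate of thallium-driven FluxOr signal in transduced U2OS cells carrying the 3.1 channel, read kinetically for 2 min upon stimulation; values are rate constants scaled to DMSO control wells.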
hERG WT inh: blocks the wildtype human KCNH2 potassium channel; Q12809; U2OS, BacMam KCNH2, thallium flux FluxOr; hits give low values; activity change, % at 1.84 µM; actives 0.37% (n = 340,000);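 active means maximum activity change below -70%; inconclusive means maximum activity change between -70% and -50%; inactive means maximum activity change above -50%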; further: on the % scale 0 is the no-effect control and ±100 the full control effect
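U2OS cells were transduced with wild-type KCNH2 virus (2.03 x 10^8 / mL) for 4 h at room temperature, then cultured overnight at 37 C. Thallium flux was read with FluxOr dye. Rate constants were normalized to DMSO controls.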
TRHR enhancer-1: allosteric enhancers of human TRH receptor; enhancement, % at 2 µM; P34981; actives 0.66% (n = 360,000); TRHR cells, fluo-8 calcium fluorescence, EC20 TRH enhancement; in the data active means enhancement above about 30%; further: 0% is about no effect
Target sequence (P34981 whole entry, looked up): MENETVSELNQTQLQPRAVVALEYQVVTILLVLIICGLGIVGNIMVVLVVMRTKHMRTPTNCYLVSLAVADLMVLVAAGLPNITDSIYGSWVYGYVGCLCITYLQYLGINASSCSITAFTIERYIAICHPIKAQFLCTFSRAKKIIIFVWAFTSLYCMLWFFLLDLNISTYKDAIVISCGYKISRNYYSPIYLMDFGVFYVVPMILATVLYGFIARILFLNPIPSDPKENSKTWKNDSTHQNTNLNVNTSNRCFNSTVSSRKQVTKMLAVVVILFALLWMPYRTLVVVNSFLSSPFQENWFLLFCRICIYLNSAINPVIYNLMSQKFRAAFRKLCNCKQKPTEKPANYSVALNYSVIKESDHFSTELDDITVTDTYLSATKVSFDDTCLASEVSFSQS
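Enhancer read-out: after compound pinning and an initial kinetic agonist-mode read, an EC20 of TRH (10 nM final) was injected and fluo-8 calcium signal (Ex 480/Em 530) followed at 1 s/cycle for 100 cycles in TRHR-expressing cells.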
TRHR agonist-1: activates the human TRH receptor. activation, % at 2 µM. P34981. TRHR cells, calcium flux fluo-8, FDSS agonist mode. AID 493084. actives 0.18% (n = 360,000); in the data active means activation above about 30%; further: 0% is about no effect
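TRHR-expressing cells loaded with fluo-8 calcium dye; 23 nL library compound pin-transferred, kinetic FDSS fluorescence (Ex 480/Em 530) recorded about 180 s for agonist-induced calcium release, before a 10 nM TRH EC20 addition for potentiator mode.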
TRHR enhancer-2: confirmation of human TRH receptor allosteric enhancers | shares compounds with TRHR enhancer-1 | TRH receptor cell assay, enhancer confirmation qHTS | activity change, negative = inhibition, % at 46.1 µM | 970 tested, under 10 active | AID 493076;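 further: compound effect scored on response to added TRH at EC20 of 10 nM; 0% is about no effect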
TRHR agonist-2: human TRH receptor agonism confirmation | TRHR-expressing cells, agonist activation read-out | Potency, µM (series often up to 46.1 µM), for the others: at the highest dose activation, most hits filed as activators | actives 8% (n = 970) | shares compounds with TRHR enhancer-1 | AID 493078; further: potency means the concentration at half of the fitted maximal effect; 0% is about no effect; nearly all actives have a fitted effect of over 75% in size
An asterisk follows results filed as active; u = inconclusive; x = no result shown. Rows were chosen to be rich in hits. Some 1.7% of all compounds tested hit in one or more screens of this group. Unless noted, the call rests on the fitted dose curve; in most records, active means well fitted curve in the direction sought with a large enough effect; inconclusive means small, poorly fitted or top-dose-only effect, or another doubt; inactive means no such curve, though single readings can be large; an effect the other way counts as inactive or inconclusive.

SMILES | TRPML1 inh | TRPML1 ag | KCNH2 3.1 block | hERG WT inh | TRHR enhancer-1 | TRHR agonist-1 | TRHR enhancer-2 | TRHR agonist-2
Cc1ccc(C(=O)NCC(=O)OCC(=O)NC(C)C2CC3CCC2C3)cc1 (centres undefined) | -8 | 1 | 2 | -19 | 9 | 0 | x | x
Cc1cccc2cc3c(N)c(C(=O)N4CCc5ccccc54)sc3nc12 | -25 | 11 | -4 | 4 | 13 | 53* | u | 18µM*
O=C(COc1ncnc2ccccc12)Nc1ccc(S(=O)(=O)N2CCOCC2)cc1 | 3 | 1 | 6 | -6 | 43* | 0 | u | 0%
COc1ccc(NC(=O)COc2ccc3c(c2)CCC3)cc1 | 9 | -1 | 2 | 2 | 42* | 0 | -6 | 0%
CN1CCc2sc(NC(=O)Cc3ccccc3)c(C(=O)Nc3ccc(Cl)cc3)c2C1 | x | x | x | x | 3 | 1 | x | x
CCOC(=O)N1CCC(N2CCCC(C(=O)c3cccc(OC)c3)C2)CC1 (centres undefined) | 1 | 0 | 3 | 24 | 0 | 1 | x | x
CC(=O)Oc1c(Sc2ccccc2[N+](=O)[O-])c(C)nn1C(C)(C)C | 12 | 0 | -2 | 4 | 58* | 0 | -7 | u
O=C(NCC(c1ccco1)N1CCc2ccccc21)c1ccccc1 (centres undefined) | -13 | 1 | 1 | -1 | 51* | 0 | -9 | 1%
Cc1nc2scc(-c3cccs3)c2c(=O)[nH]1 | -10 | 0 | -2 | 4 | -1 | 0 | x | x
COc1ccc(NC(=O)C2Cc3c(-c4ccc5c(c4)OCO5)ccnc3O2)cc1OC (centres undefined) | x | -1 | x | x | x | x | x | x
CC[n+]1c(/C=C/Nc2ccccc2)oc2ccc(OC)cc21 | 8 | 1 | -6 | -2 | 14 | 0 | x | x
c1ccc2c(OCCCN3CCCCCC3)cccc2c1 | x | x | u | 23 | 0 | 2 | x | x
c1ccc(CNc2nc(-c3cccnc3)nc3ccccc23)cc1 | -16 | 0 | -12 | 18 | -5 | 3 | x | x
COc1ccc2c(c1)cc(C(=O)N/N=C/c1c(O)c(C(=O)O)cc3ccccc13)n2C | 9 | 6 | 16 | -3 | -1 | 33* | u | 18µM*
COc1ccccc1N1CCN(C(=O)CSc2nc3ccccc3nc2N2CCC(C)CC2)CC1 | -11 | 1 | 2 | -7 | 54* | 0 | -4 | 0%
CC(C)(C)OC(=O)Cc1nnc(C(C(=O)OCc2ccccc2)c2ccccc2)s1 (centres undefined) | x | x | x | x | -2 | 1 | x | x
O=C(Nc1ccc(C(F)(F)F)cc1)C(Cc1ccccc1)n1cccc1 (centres undefined) | 24 | 1 | x | x | -5 | 1 | x | x
CC(=O)c1c(C)[nH]c(C(=O)CN2CCN(S(=O)(=O)c3ccccc3[N+](=O)[O-])CC2)c1C | 43 | -1 | 4 | -1 | 45* | 0 | -6 | -1%
CCOCC(=O)Nc1ccc(C)c(Cl)c1 | 3 | 1 | 0 | 1 | 62* | -1 | -7 | 2%
Nc1cc(OC(=O)c2cccs2)nn1S(=O)(=O)c1ccccc1 | 3 | 3 | 7 | -2 | -1 | 0 | x | x
O=C1c2cccc3c([N+](=O)[O-])ccc(c23)C(=O)N1c1ccccn1 | 17 | 1 | 0 | -22 | 4 | -1 | x | x
Cc1c(C)c2ccc(OCC(=O)NCCCn3ccnc3)cc2oc1=O | -2 | 0 | 27 | -4 | 43* | 0 | 1 | 0%
COc1ccc(NC(=O)NCCN2CCN(c3cccc(Cl)c3)CC2)cc1 | -1 | -1 | -43 | 0 | -10 | 0 | x | x
CC(C)N(Cc1nccn1C)C(=O)CC1C(=O)NCCN1Cc1ccc(F)c(F)c1 (centres undefined) | 10 | 0 | 11 | 9 | -3 | 1 | x | x
Cc1c(NC(=O)Nc2cccc(Cl)c2)c(=O)n(-c2ccccc2)n1C | -9 | 0 | -4 | 13 | -1 | 0 | x | x
SMILES | TRPML1 inh | TRPML1 ag | KCNH2 3.1 block | hERG WT inh | TRHR enhancer-1 | TRHR agonist-1 | TRHR enhancer-2 | TRHR agonist-2
CCCOc1ccc(/C=C/c2[nH]c(=O)[nH]c(=O)c2[N+](=O)[O-])cc1OCC | -15 | 1 | -2 | 0 | 3 | 3 | x | x
OCCC1CN(Cc2ccc3nsnc3c2)CCN1CCc1ccccc1 (centres undefined) | -7 | 0 | 0 | 8 | 45* | 0 | -5 | 1%
Cc1c(NC(=O)Cn2nc(C(F)(F)F)c3c2CCCC3)c(=O)n(-c2ccccc2)n1C | 7 | -1 | -1 | -2 | 58* | 0 | -10 | -1%
CCOC(=O)CN1N=C(c2ccc(Cl)cc2)CCC1=O | -3 | -1 | -9 | -4 | 41* | 0 | -2 | 2%
CCOC(=O)C1(CCc2ccccc2)CCN(C(=O)c2occc2C)CC1 | -10 | 4 | 1 | 0 | -4 | 2 | x | x
O=C(CCCCl)Oc1ccc2cc(-c3ccc4ccccc4n3)c(=O)oc2c1 | 12 | 25 | -7 | -10 | 2 | 32* | 9 | u
CCCCn1cnc2c(c(-c3ccccc3)c(-c3ccccc3)n2Cc2ccco2)c1=N | 35 | 0 | -6 | -8 | -12 | 1 | x | x
CCN(C(=O)Cn1nc(C(=O)O)c2ccccc2c1=O)C1CCCCC1 | 24 | 2 | 0 | -2 | 44* | 0 | -8 | 2%
Cc1cccc(NC(=S)NC2CCCC2)n1 | 1 | 0 | -11 | x | 0 | 0 | x | x
CN1CCC(=NNC(=O)CSc2ccc(Cl)cc2)CC1 | 30 | 0 | 4 | -3 | 44* | 0 | -5 | 0%
O=[N+]([O-])c1ccccc1S(=O)(=O)Nc1cccc(-c2ccc3nncn3n2)c1 | -3 | 0 | 14 | -2 | 46* | 1 | 3 | 0%
CCc1nc(Nc2ccncc2)c2oc3ccccc3c2n1 | -22 | 0 | 1 | 1 | 47* | 0 | -5 | -1%
CC(C)(C)OC(=O)Cc1nnc(-c2nc3ccccc3[nH]2)s1 | x | x | x | x | 0 | 1 | x | x
CN(C)c1cc(-c2ccc(Cl)cc2)oc(=O)c1Cl | 6 | 2 | -2 | 7 | 0 | -1 | x | x

Source: PubChem BioAssay (National Center for Advancing Translational Sciences (NCATS))
